In PubChem BioAssay (NCATS):
Records with an inconclusive call do not appear. A call without a number means that no potency is given here. Unmarked numbers belong to inactive results. Activity calls are given as the source filed them. Calls follow the shape of the dose curve; as a rule, active = well fitted curve in the direction sought with a large enough effect; inconclusive = small, poorly fitted or top-dose-only effect, or another doubt; inactive = no such curve, though single readings can be large; an effect the other way counts as inactive or inconclusive.

Columns and labels:
[1] = test system: NIH3T3; experiment: Cytotoxic Profiling of Annotated Libraries Using Quantitative High-Throughput Screening (AID 1296008); conditions: Five cell lines viability, CellTiter-Glo ATP luminescence, 48-72 h; max response: hits give low values; also: nearly all actives have a fitted effect of over 60% in size
How it was run: (§1)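 Cytotoxicity was measured as CellTiter-Glo ATP luminescence, read after 10 min at room temperature. Compound treatment of the cells lasted 48 or 72 hr at 37 degrees Celsius in a qHTS format.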

[2] = test system: HACAT; experiment: qHTS assay to identify novel small-molecules to repurpose for Merkel cell carcinoma treatment (AID 1296009); conditions: MCC and control cell lines, CellTiter-Glo viability, 72 h; at 44.8 µM (top of the series) unless noted; also: nearly all actives have a fitted effect of over 60% in size; also: potency is read from the fitted curve at half-maximal effect
How it was run: (§2)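 Cell viability, measured as CellTiter-Glo luminescence, was normalized between DMSO and no-cell wells. The cells had been exposed to 8- or 11-point compound dilutions for 72 hr at 37 degree celsius.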

[3] = test system: MCC-13; experiment: as above; conditions: MCC and control cell lines, CellTiter-Glo viability, 72 h; series mostly up to 46 µM
How it was run: as §2

[4] = test system: MCC-26; experiment: as above; conditions: MCC and control cell lines, CellTiter-Glo viability, 72 h; series mostly up to 46 µM
How it was run: as §2

[5] = test system: MKL-1; experiment: as above; conditions: MCC and control cell lines, CellTiter-Glo viability, 72 h; series mostly up to 46 µM
How it was run: as §2

[6] = test system: MKL-2; experiment: as above; conditions: MCC and control cell lines, CellTiter-Glo viability, 72 h; series mostly up to 46 µM
How it was run: as §2

[7] = test system: UISO; experiment: as above; conditions: MCC and control cell lines, CellTiter-Glo viability, 72 h; series mostly up to 46 µM
How it was run: as §2

[8] = test system: WaGa; experiment: as above; conditions: MCC and control cell lines, CellTiter-Glo viability, 72 h; series mostly up to 46 µM
How it was run: as §2

[9] = test system: C33A; experiment: Primary qHTS to identify gynecologic anti-cancer compounds using libraries of approved drugs and bioactive compounds (AID 1345084); conditions: Gynecologic cancer cell panel viability, ATPlite luminescence, 48 h; series mostly up to 57.5 µM; also: nearly all actives have a fitted effect of over 55% in size; also: potency is read from the fitted curve at half-maximal effect
How it was run: (§3)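 ATP-based viability (ATPlite), 1,000 cells/well, 16 h pre-incubation, 48 h compound at 37 C, 5% CO2, 15 min RT before read.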

[10] = test system: CAOV3; experiment: as above; conditions: Gynecologic cancer cell panel viability, ATPlite luminescence, 48 h; series mostly up to 57.5 µM
How it was run: as §3

[11] = test system: CASKI; experiment: as above; conditions: Gynecologic cancer cell panel viability, ATPlite luminescence, 48 h; series mostly up to 57.5 µM
How it was run: as §3

[12] = test system: Es-2; experiment: as above; conditions: Gynecologic cancer cell panel viability, ATPlite luminescence, 48 h; series mostly up to 57.5 µM
How it was run: as §3

[13] = test system: HeLa; experiment: as above; conditions: Gynecologic cancer cell panel viability, ATPlite luminescence, 48 h; series mostly up to 57.5 µM
How it was run: as §3

[14] = test system: Hek293T; experiment: as above; conditions: Gynecologic cancer cell panel viability, ATPlite luminescence, 48 h, control line for the selectivity index; series mostly up to 57.5 µM
How it was run: as §3

[15] = test system: JEG-3; experiment: as above; conditions: Gynecologic cancer cell panel viability, ATPlite luminescence, 48 h; series mostly up to 57.5 µM
How it was run: as §3

[16] = test system: OV90; experiment: as above; conditions: Gynecologic cancer cell panel viability, ATPlite luminescence, 48 h; series mostly up to 57.5 µM
How it was run: as §3

[17] = test system: PA-1; experiment: as above; conditions: Gynecologic cancer cell panel viability, ATPlite luminescence, 48 h; series mostly up to 57.5 µM
How it was run: as §3

[18] = test system: NIH3T3; experiment: qHTS assay to identify novel small-molecules to repurpose for Merkel cell carcinoma treatment (AID 1296009); conditions: MCC and control cell lines, CellTiter-Glo viability, 72 h; at 44.8 µM (top of the series); also: nearly all actives have a fitted effect of over 60% in size; also: potency is read from the fitted curve at half-maximal effect
How it was run: as §2

[19] = test system: KB-3-1; experiment: Cytotoxic Profiling of Annotated Libraries Using Quantitative High-Throughput Screening (AID 1296008); conditions: Five cell lines viability, CellTiter-Glo ATP luminescence, 48-72 h; max response: hits give low values; also: nearly all actives have a fitted effect of over 60% in size
How it was run: as §1

SMILES | max response [1] | outcome [2] | Potency [3] | Potency [4] | Potency [5] | Potency [6] | Potency [7] | Potency [8] | Potency [9] | Potency [10] | Potency [11] | Potency [12] | Potency [13] | Potency [14] | Potency [15] | Potency [16] | Potency [17] | outcome [1] | outcome [18] | max response [19]
CCc1cc(Cl)c(OC)c(C(=O)NC[C@@H]2CCCN2CC)c1O | 4.04% | inactive | inactive | inactive | inactive | inactive | inactive | inactive | inactive | inactive | inactive | inactive | inactive | inactive | inactive | inactive | inactive | – | – | –
CCc1ccc(C(=O)C(C)CN2CCCCC2)cc1 (stereo not drawn) | -2.26% | inactive | inactive | – | – | 11.9 µM (active) | inactive | – | inactive | inactive | inactive | inactive | inactive | inactive | inactive | inactive | inactive | – | – | –
NCc1ccccc1Sc1ccccc1CO | – | – | inactive | inactive | inactive | inactive | inactive | – | inactive | inactive | inactive | inactive | inactive | inactive | inactive | inactive | inactive | inactive | inactive | –
Cc1cccc(C)c1NC(=O)CN1CCCCCC1 | 1.11% | – | inactive | inactive | inactive | inactive | inactive | inactive | inactive | inactive | inactive | inactive | inactive | inactive | inactive | inactive | inactive | – | – | –
C[C@]12CCC(=O)C=C1C=C[C@@H]1[C@@H]2CC[C@@]2(C)[C@H]1CC[C@@]21CCC(=O)O1 | – | – | inactive | inactive | inactive | inactive | – | – | inactive | – | – | inactive | inactive | inactive | inactive | inactive | inactive | – | – | -4.54%
COc1cc([C@H]2Oc3cc([C@H]4Oc5cc(O)cc(O)c5C(=O)[C@@H]4O)ccc3O[C@@H]2CO)ccc1O | – | – | inactive | – | inactive | inactive | inactive | inactive | inactive | – | inactive | inactive | inactive | inactive | inactive | inactive | – | – | – | 47.9%
O=C(N/N=C/c1ccc([N+](=O)[O-])o1)c1ccc(O)cc1 | – | – | – | – | 9.44 µM (active) | 10.6 µM (active) | 13.3 µM (active) | 10.6 µM (active) | – | – | – | – | inactive | 25.1 µM (active) | inactive | 22.4 µM (active) | 20 µM (active) | – | – | -13.9%
